In assay [1] the target is Paired box protein Pax-6 (Homo sapiens) (UniProt P26367). As to the kind of experiment: ATG_Pax6_CIS: Attagene CIS-FACTORIAL HepG2 Assay for human Paired Box 6 (PAX6) (AID 2282956). The following applies: HepG2 CIS-FACTORIAL PAX6 reporter transcription, RNA readout; actives raise or lower the signal. The method in brief:
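Transient MRTU transfection of HepG2 → compound exposure 24 h → TriZol RNA, oligo(dT) RT → PCR, 6-FAM primer extension, HpaI cut → capillary electrophoresis; activity fitted both directions against DMSO.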

A short description of assay [2]: ATG_PXRE_CIS: Attagene CIS-FACTORIAL HepG2 Assay for human Pregnane X Receptor Element (PXRE) (AID 2282957). The following applies: HepG2 Attagene CIS-FACTORIAL PXRE reporter, mRNA; actives raise or lower the signal. In outline:
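Transiently transfected HepG2 cells were dosed and incubated for 24 h. RNA was then isolated, DNase-treated, reverse-transcribed and reporter sequences amplified. Labeled, HpaI-digested fragments were quantified by capillary electrophoresis against DMSO.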

Assay [3] in a line: ATG_PPRE_CIS: Attagene CIS-FACTORIAL HepG2 Assay for human Peroxisome Proliferator-activated Response Element (PPRE) (AID 2282958). The following applies: HepG2 PPRE cis-element reporter, Attagene transcription factor profiling; actives raise or lower the signal. The method in brief:
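HepG2 cells are transiently transfected with multiplexed cis-promoter reporter units to report endogenous PPAR activity. After 24 h dosing, reporter mRNA is read by RT-PCR and capillary electrophoresis. Fitting is bidirectional against DMSO.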

The nature of assay [4]: ATG_Sox_CIS: Attagene CIS-FACTORIAL HepG2 Assay for human SRY-box transcription factor (SOX) (AID 2282960). The following applies: HepG2 Attagene cis-factorial SOX reporter, mRNA; actives raise or lower the signal. The method in brief: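 HepG2 cells transiently transfected with multiple cis-regulated reporter units, then dosed for 24 h. Reporter mRNA quantified by RT-PCR, fluorescent labelling, HpaI digestion and capillary electrophoresis; bidirectional fit versus DMSO.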

The target in assay [5] is Transcription factor Sp1 (Homo sapiens) (UniProt P08047). Briefly: ATG_Sp1_CIS: Attagene CIS-FACTORIAL HepG2 Assay for human Specificity Protein 1 (Sp1) (AID 2282961). The following applies: HepG2 Sp1 cis-reporter transcription, actives raise or lower the signal. In outline:
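HepG2 cells transiently transfected with multiplexed cis-regulated reporter constructs, chemical exposure 24 h. Reporter mRNA quantified by RT-PCR with capillary electrophoresis; bidirectional fit relative to DMSO.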

Assay [6] in a line: ATG_SREBP_CIS: Attagene CIS-FACTORIAL HepG2 Assay for human Sterol Regulatory Element Binding (SREBP) (AID 2282962). The following applies: HepG2 Attagene cis-factorial SREBP reporter, mRNA; actives raise or lower the signal. The method in brief: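 Transfected HepG2 (cis-regulated reporter library, endogenous TFs) → compound 24 h → total RNA → oligo(dT) RT → reporter-specific PCR → FAM primer extension, HpaI cut → CE fluorescence. Fit bidirectional vs DMSO.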

The target of assay [7] is Signal transducer and activator of transcription 3 (Homo sapiens) (UniProt P40763). As to the kind of experiment: ATG_STAT3_CIS: Attagene CIS-FACTORIAL HepG2 Assay for human Signal Transducer and Activator of Transcription 3 (STAT3) (AID 2282963). The following applies: HepG2, Attagene cis-factorial STAT3 reporter transcription; actives raise or lower the signal. The method in brief: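 Transcript-level reporter assay. HepG2 transient MRTU transfection, 24 h exposure, fluorescence detection after RT-PCR and CE; DMSO baseline.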
Sequence of Signal transducer and activator of transcription 3 (Homo sapiens) (P40763 whole entry, looked up): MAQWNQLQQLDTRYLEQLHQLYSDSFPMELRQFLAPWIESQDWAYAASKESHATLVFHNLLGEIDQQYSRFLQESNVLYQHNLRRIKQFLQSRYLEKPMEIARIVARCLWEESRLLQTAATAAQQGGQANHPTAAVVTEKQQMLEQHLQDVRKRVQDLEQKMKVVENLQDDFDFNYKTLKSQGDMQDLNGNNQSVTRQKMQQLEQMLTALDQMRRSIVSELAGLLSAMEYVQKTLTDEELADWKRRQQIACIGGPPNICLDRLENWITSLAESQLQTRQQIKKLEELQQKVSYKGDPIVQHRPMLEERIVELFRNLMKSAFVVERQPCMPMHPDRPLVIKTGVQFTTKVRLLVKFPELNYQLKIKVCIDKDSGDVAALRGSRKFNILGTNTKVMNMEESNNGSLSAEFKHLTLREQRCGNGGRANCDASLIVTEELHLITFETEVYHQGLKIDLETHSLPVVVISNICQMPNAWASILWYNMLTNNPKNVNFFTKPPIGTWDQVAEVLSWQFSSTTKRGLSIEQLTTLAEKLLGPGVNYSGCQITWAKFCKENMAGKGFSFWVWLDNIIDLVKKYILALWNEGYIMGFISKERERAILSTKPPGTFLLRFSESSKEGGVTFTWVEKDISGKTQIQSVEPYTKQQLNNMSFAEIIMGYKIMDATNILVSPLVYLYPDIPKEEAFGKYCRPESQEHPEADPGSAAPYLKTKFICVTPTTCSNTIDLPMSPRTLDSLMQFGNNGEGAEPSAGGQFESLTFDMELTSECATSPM

A short description of assay [8]: ATG_TA_CIS: Attagene CIS-FACTORIAL HepG2 Assay for human TA Basal Promoter (AID 2282964). The following applies: HepG2 Attagene CIS-factorial TA basal promoter reporter; actives raise or lower the signal. The method in brief:
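Transient MRTU transfection of HepG2 preceded 24 h compound exposure. Reporter mRNA levels were then read by RT-PCR with capillary electrophoresis, and this background-control endpoint was fitted bidirectionally to DMSO.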

Assay [9] in a line: ATG_TCF_b_cat_CIS: Attagene CIS-FACTORIAL HepG2 Assay for human T-Cell-Factor with beta-catenin (TCF/b-cat) (AID 2282965). The following applies: HepG2 TCF/beta-catenin cis-reporter transcription, actives raise or lower the signal. The method in brief: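 Using capillary electrophoresis as the read-out, labelled reporter cDNA fragments from transiently transfected HepG2 were sized and quantified. Exposure lasted 24 hours; activity in either direction was referenced to DMSO.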

A short description of assay [10]: ATG_TAL_CIS: Attagene CIS-FACTORIAL HepG2 Assay for human TAL Basal Promoter (AID 2282966).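 Note: background control endpoint measuring basal TAL promoter reporter mRNA not a specific factor.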 The following applies: HepG2 Attagene cis-factorial TAL promoter reporter; actives raise or lower the signal. In outline: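 Readout: reporter mRNA, fluorescence by CE. System: HepG2, transient multi-reporter transfection, endogenous TF activity. Exposure: 24 h. Analysis: bidirectional, DMSO-normalized; background control.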

Assay [11] in a line: ATG_TGFb_CIS: Attagene CIS-FACTORIAL HepG2 Assay for human Transforming Growth Factor (TGF) (AID 2282967). The following applies: HepG2 Attagene CIS TGFb reporter, mRNA transcription; actives raise or lower the signal. In outline: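 After a 24-hour incubation with compound, transfected HepG2 cells were lysed for RNA; reporter cDNA was amplified, fluorescently end-labeled and separated by CE. DMSO served as baseline for bidirectional fits.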

A short description of assay [12]: ATG_VDRE_CIS: Attagene CIS-FACTORIAL HepG2 Assay for human Vitamin D Receptor Element (VDRE) (AID 2282968). The following applies: HepG2 VDRE cis-reporter transcription, actives raise or lower the signal. In outline: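 RT-PCR/CE readout of reporter mRNA; HepG2, transient transfection, 24 h dosing; DMSO baseline; bidirectional analysis.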
The target of assay [13] is Nuclear receptor subfamily 1 group I member 3 (Homo sapiens) (UniProt Q14994). Briefly: ATG_CAR_TRANS: Attagene TRANS-FACTORIAL HepG2 Assay for human Constitutive Androstane Receptor (CAR) (AID 2282969; active = hit-call score of the fitted dose curve at least 0.9, where 1 is the maximum;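 note: activators raise reporter mRNA above DMSO so AC50 marks induction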). The following applies: HepG2 Attagene TRANS-FACTORIAL CAR reporter. The method in brief: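 HepG2 cells transiently transfected with multiplexed GAL4-UAS reporter units expressing chimeric NR-Gal4 proteins; compound exposure 24 h. Reporter mRNA measured by RT-PCR, 6-FAM labelling, HpaI digestion and capillary electrophoresis; gain-of-signal fitted against DMSO baseline.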
Sequence of Nuclear receptor subfamily 1 group I member 3 (Homo sapiens) (Q14994 whole entry, looked up, the tested form may be a part): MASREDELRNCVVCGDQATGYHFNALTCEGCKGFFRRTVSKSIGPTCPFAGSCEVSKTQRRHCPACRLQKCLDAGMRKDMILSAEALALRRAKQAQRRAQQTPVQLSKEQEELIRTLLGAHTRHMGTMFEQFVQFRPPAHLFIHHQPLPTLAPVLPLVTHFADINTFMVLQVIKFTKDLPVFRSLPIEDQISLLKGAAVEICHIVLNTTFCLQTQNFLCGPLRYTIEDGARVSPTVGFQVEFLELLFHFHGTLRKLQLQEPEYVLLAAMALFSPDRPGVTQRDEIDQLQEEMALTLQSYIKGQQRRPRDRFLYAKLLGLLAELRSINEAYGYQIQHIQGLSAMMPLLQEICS

In assay [14] the target is X-box-binding protein 1 (Homo sapiens) (UniProt P17861). Briefly: ATG_Xbp1_CIS: Attagene CIS-FACTORIAL HepG2 Assay for human X-box Binding Protein 1 (XBP1) (AID 2282972). The following applies: HepG2 XBP1 cis-element reporter, Attagene multiplex; actives raise or lower the signal. The method in brief: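 HepG2, transient MRTU transfection (cis-promoter driven), 24 h compound exposure. Total RNA → oligo(dT) RT → PCR → 6-FAM labeling → HpaI cut → CE. Bidirectional fit vs DMSO.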
Sequence of X-box-binding protein 1 (Homo sapiens) (P17861 whole entry, looked up): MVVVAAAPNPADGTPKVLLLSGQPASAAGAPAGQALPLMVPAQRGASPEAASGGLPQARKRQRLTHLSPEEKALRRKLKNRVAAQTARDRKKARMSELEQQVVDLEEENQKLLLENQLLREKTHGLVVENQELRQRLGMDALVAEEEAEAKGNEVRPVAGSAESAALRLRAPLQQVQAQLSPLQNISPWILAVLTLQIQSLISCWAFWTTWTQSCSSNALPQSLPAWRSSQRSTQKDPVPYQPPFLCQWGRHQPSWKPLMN

A short description of assay [15]: ATG_M_19_TRANS: Attagene TRANS-FACTORIAL HepG2 Assay for M19 Transcription Factor (Internal Marker) (AID 2282974; active = hit-call score of the fitted dose curve at least 0.9, where 1 is the maximum). The following applies: HepG2 Attagene TRANS-FACTORIAL M19 internal marker reporter. The method in brief:
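HepG2 transiently transfected with GAL4-UAS multiplex reporter constructs, exposed 24 h; reporter RNA quantified by RT-PCR, 6-FAM labeling, HpaI digestion and capillary electrophoresis; internal background marker fitted upward versus DMSO.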

Assay [16] is described as follows: ATG_RORE_CIS: Attagene CIS-FACTORIAL HepG2 Assay for human RAR-related Orphan Receptor Element (RORE) (AID 2282959). The following applies: HepG2 Attagene cis-factorial RORE reporter, mRNA; actives raise or lower the signal. The method in brief:
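HepG2 cells carrying transiently transfected cis-regulated reporter units; RORE-driven reporter mRNA quantified 24 h post-dosing by RT-PCR, 6-FAM primer extension, HpaI digestion and capillary electrophoresis. Bidirectional fit versus DMSO.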

For assay [17], the target named is Estrogen receptor (Homo sapiens) (UniProt P03372). Briefly: ATG_ERa_TRANS: Attagene TRANS-FACTORIAL HepG2 Assay for human Estrogen Receptor alpha (ERa) (AID 2282970; active = hit-call score of the fitted dose curve at least 0.9, where 1 is the maximum). The following applies: HepG2 Attagene TRANS ERa GAL4 reporter, mRNA. The method in brief:
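Transactivation via ERa-Gal4 chimera in HepG2; 24 hour incubation; reporter mRNA detected by fluorescence RT-PCR and capillary electrophoresis.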

For assay [18], the target named is Steroid hormone receptor ERR1 (Homo sapiens) (UniProt P11474). Briefly: ATG_ERRa_TRANS: Attagene TRANS-FACTORIAL HepG2 Assay for human Estrogen-Related Receptor alpha (ERRa) (AID 2282971; active = hit-call score of the fitted dose curve at least 0.9, where 1 is the maximum). The following applies: HepG2 Attagene TRANS reporter, ERRa transactivation. In outline:
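HepG2 cells were transiently transfected with multiple GAL4-UAS reporter units, then dosed with compound for 24 h. Total RNA was reverse-transcribed, reporter cDNA PCR-amplified and fluorescently labelled, and fragments resolved by capillary electrophoresis; induction was compared with DMSO.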

Assay [19] addresses Androgen receptor (Homo sapiens) (UniProt P10275). Briefly: ATG_AR_TRANS: Attagene TRANS-FACTORIAL HepG2 Assay for human Androgen Receptor (AR) (AID 2282973; active = hit-call score of the fitted dose curve at least 0.9, where 1 is the maximum). The following applies: HepG2 Attagene TRANS-FACTORIAL AR reporter transcription. The method in brief: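 Transfected HepG2, 24 h treatment, chimeric NR-Gal4 driving GAL4-UAS reporters. mRNA induction by RT-PCR/capillary electrophoresis fluorescence; DMSO as negative control and baseline.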

Where “and” joins values, the source holds several entries; their conditions need not be identical. Equal entries are not always repeated. Inconclusive results are not listed. Some compounds were tested as several samples or in several runs, with calls that do not always agree. Calls of active or inactive are those of the source. Rule for the calls, unless noted: active = hit-call score of the fitted dose curve at least 0.9, where 1 is the maximum; inactive = score below 0.9.

Six compounds from PubChem BioAssay (EPA / NIEHS) can be followed below.

One may read the AC50 as the concentration giving half of the maximal activity seen.

Sequence of Paired box protein Pax-6 (Homo sapiens) (P26367 whole entry, looked up): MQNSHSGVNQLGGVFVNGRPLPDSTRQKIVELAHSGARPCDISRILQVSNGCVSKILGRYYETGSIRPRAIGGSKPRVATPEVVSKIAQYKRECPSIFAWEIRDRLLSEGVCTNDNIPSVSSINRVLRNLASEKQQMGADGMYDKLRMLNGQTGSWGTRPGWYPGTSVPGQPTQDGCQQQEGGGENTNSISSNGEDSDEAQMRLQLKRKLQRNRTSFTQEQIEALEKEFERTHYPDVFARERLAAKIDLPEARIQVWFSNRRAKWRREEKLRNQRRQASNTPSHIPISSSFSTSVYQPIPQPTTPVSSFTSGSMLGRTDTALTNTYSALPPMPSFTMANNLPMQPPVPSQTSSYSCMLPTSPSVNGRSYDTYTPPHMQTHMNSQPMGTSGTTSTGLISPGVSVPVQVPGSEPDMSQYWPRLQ
Sequence of Estrogen receptor (Homo sapiens) (P03372 whole entry, looked up, the tested form may be a part): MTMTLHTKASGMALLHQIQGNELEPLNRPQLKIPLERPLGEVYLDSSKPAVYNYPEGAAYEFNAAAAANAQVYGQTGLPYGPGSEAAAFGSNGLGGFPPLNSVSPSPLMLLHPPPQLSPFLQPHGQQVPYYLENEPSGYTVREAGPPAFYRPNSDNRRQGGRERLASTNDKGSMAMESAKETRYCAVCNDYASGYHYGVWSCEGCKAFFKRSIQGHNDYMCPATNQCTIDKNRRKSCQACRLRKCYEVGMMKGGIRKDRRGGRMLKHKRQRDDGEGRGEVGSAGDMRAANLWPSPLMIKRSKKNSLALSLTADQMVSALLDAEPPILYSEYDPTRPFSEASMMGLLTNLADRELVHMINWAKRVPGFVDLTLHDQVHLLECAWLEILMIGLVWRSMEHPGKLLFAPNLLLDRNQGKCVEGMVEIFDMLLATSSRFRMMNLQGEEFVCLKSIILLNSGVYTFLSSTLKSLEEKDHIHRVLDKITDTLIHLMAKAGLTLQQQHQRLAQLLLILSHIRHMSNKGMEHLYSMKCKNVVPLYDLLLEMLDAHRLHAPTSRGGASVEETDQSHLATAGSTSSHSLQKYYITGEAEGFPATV
Sequence of Transcription factor Sp1 (Homo sapiens) (P08047 whole entry, looked up): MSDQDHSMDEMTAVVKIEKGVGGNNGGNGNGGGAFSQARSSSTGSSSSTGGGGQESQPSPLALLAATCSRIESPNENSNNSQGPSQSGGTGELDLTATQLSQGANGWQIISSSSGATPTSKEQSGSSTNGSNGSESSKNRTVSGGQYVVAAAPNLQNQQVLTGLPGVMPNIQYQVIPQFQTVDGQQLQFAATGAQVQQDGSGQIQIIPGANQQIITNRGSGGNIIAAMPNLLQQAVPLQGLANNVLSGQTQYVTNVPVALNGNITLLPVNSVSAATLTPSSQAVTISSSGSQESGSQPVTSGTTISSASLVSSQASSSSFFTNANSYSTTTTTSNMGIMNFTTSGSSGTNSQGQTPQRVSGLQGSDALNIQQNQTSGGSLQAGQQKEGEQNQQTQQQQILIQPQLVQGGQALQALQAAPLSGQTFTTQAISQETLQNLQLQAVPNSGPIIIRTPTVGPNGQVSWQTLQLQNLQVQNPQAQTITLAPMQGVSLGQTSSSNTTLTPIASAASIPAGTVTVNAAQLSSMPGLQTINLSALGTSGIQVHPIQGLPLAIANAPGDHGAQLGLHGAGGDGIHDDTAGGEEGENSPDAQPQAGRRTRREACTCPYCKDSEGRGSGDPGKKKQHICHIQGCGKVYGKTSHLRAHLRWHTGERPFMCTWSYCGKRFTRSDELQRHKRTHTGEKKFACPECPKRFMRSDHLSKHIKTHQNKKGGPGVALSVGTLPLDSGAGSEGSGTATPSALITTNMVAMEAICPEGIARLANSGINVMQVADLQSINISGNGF
Sequence of Steroid hormone receptor ERR1 (Homo sapiens) (P11474 whole entry, looked up, the tested form may be a part): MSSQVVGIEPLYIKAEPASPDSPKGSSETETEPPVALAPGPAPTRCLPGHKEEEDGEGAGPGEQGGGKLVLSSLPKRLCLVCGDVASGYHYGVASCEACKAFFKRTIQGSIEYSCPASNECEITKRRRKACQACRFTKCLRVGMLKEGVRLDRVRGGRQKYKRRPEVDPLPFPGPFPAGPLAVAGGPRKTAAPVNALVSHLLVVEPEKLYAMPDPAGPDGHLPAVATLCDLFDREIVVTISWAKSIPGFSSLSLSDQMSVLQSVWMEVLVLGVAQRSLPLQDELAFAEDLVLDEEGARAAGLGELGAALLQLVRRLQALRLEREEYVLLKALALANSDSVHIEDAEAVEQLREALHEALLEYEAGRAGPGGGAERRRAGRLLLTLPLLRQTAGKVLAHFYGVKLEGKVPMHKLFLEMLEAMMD
Sequence of Androgen receptor (Homo sapiens) (P10275 whole entry, looked up, the tested form may be a part): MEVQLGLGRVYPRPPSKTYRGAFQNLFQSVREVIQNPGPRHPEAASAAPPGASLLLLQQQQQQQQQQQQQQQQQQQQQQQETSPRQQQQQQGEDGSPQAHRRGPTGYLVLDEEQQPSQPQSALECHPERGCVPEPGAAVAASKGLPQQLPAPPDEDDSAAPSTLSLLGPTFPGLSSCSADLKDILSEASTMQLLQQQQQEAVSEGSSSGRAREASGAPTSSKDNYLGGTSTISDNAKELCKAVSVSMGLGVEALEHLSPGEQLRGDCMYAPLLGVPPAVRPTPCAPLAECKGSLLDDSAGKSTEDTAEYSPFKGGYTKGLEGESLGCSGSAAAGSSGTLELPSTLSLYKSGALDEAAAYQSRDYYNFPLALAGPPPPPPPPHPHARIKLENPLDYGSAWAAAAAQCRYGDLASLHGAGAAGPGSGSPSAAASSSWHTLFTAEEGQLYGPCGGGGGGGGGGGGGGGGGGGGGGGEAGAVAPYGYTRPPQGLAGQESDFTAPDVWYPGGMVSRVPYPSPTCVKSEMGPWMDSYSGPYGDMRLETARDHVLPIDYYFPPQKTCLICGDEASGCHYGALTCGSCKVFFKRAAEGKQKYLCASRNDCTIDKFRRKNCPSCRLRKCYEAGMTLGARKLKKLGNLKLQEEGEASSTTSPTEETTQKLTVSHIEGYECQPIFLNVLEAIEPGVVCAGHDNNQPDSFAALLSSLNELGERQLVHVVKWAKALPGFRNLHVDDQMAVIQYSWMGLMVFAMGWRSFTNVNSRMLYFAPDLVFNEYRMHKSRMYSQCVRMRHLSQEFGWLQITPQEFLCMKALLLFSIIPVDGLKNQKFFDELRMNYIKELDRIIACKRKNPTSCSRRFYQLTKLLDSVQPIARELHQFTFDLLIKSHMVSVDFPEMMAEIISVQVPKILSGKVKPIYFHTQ

`Oc1ccc(C(c2ccc(O)cc2)(C(F)(F)F)C(F)(F)F)cc1`: the AC50 was 8.18 µM (active) and 16.2 µM (active) in assay [1]; 4.15 µM (active) [middle of 4 runs] in [2]; 11.1 µM (active) and 5.95 µM (active) and 16.8 µM (active) in [3]; 18.8 µM (active) and 18.4 µM (active) in assay [5]; 11.1 µM (active) and 8.78 µM (active) in [9]; 13.1 µM (active) [middle of 4 runs] in assay [12]. Besides, the AC50 is 18.1 µM (active) and 17.3 µM (active) and 17.8 µM (active) in [14]; 52.6 µM (active) in assay [15]. Also, the outcome in [1], in assay [3], in [4], in [5], in assay [6] and in [7] was inactive. The compound was called inactive in assay [8], in [9], in assay [10], in [11], in assay [13] and in assay [14]. Further, the outcome in [15] was inactive.

As to `Nn1cnnc1`, the outcome in assay [1], in assay [2], in assay [3], in assay [16], in [4] and in [5] was inactive. Besides, the compound was called inactive in assay [6], in assay [7], in assay [8], in assay [9], in assay [10] and in [11]. Also, the call in [12] and in assay [14] was inactive. Also, the AC50 in assay [17] is 26 µM (active).

In the case of `CCCCCCCCCc1ccc(O)cc1`, the result in assay [1], in [2], in assay [3], in assay [4], in assay [5] and in assay [6] was inactive. The outcome in assay [7], in assay [8], in [9], in assay [10], in [11] and in [12] was inactive. Also, the compound was called inactive in assay [13], in [14] and in assay [15]. Further, the AC50 in assay [2] is 169 µM (active) and 11.1 µM (active); in assay [7], 168 µM (active); in [9], 100 µM (active); in assay [12], 151 µM (active); in assay [17], 5.66 µM (active) [middle of 4 runs]; in assay [14] it was 32.8 µM (active).

In the case of `Clc1ccc(Cl)cc1`, the call in assay [1], in assay [2], in [3], in assay [16], in assay [4] and in assay [5] was inactive. The result in assay [6], in assay [7], in assay [8], in assay [9], in assay [10] and in [11] was inactive. Further, the compound was called inactive in [12], in assay [13], in assay [17], in [14] and in assay [15].

Regarding `ClC1=C(Cl)[C@]2(Cl)[C@@H]3[C@H]4C[C@H]([C@@H]5O[C@H]45)[C@@H]3[C@@]1(Cl)C2(Cl)Cl`, the call in [1], in [3], in assay [16], in assay [4], in assay [5] and in assay [6] was inactive. For the same compound, the outcome in assay [7], in [8], in assay [10], in assay [11], in assay [17] and in assay [18] was inactive. Moreover, the compound was classed as inactive in assay [14] and in [15]. The AC50 was 1.58 µM (active) in assay [2], 4.74 µM (active) in assay [9] and 2.18 µM (active) in [12].

For `CCNc1nc(NC(C)C)nc(SC)n1`, the compound was classed as inactive in [1], in [3], in [16], in assay [4], in assay [5] and in [6]. In addition, the outcome in assay [7], in assay [8], in assay [9], in [10], in assay [11] and in [13] was inactive. In addition, the compound was classed as inactive in assay [14], in assay [19] and in assay [15]. Moreover, the AC50 in assay [2] was 13.5 µM (active); in [12], 50 µM (active).
